Most compounds without a hit are left out; they make up all but 6.3% or so of the library.
Spn MK inh: S. pneumoniae MK inhibitors, primary screen, biochemical, PK/LDH-coupled NADH absorbance; AID 555, 2006; actives 0.48% (n = 65,000); mevalonate kinase [Streptococcus pneumoniae D39]; purified MK, PK/LDH-coupled NADH absorbance 340 nm; inhibition, % at 10 µM;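 active means ranked among the strongest by inhibition in the single 10 µM screen, a fixed top-ranked set picked for dose follow-up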
Fluor 339 460: intrinsic fluorescence of library compounds, ex339/em460 – biochemical, MLSMR library, data from DPM-DC assay, artefact control, profiling panel. actives 5.5% (n = 65,000). fluorescence fold increase at 10 µM. AID 709, 2007. compound autofluorescence, ex339/em460 nm, NADH buffer; hits give high values; 1 = no-compound wells, NADH background;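 active means at 10 µM, mean starting fluorescence two-fold or more over control wells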;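 further: signal is the first read of a kinetic run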
Spn DPM-DC inh: S. pneumoniae DPM-DC inhibitors, primary screen, biochemical, PK/LDH-coupled NADH fluorescence | diphosphomevalonate decarboxylase (Streptococcus pneumoniae D39) | purified DPM-DC | calls only at 10 µM | actives 0.49% (n = 65,000) | AID 556, 2006;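 active means the 320 compounds with the highest percent inhibition in the single-dose primary screen, excluding strongly autofluorescent ones, cut at about 32% in these data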;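 further: kinetic rate of NADH fluorescence loss reporting ADP formed by the decarboxylase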
Spn PMK inh: S. pneumoniae PMK inhibitors, primary screen, biochemical, mevalonate pathway, pilot trial included. actives 0.49% (n = 65,000). AID 539, 2006. purified PMK, PK/LDH-coupled NADH absorbance 340 nm. phosphomevalonate kinase (Streptococcus pneumoniae D39). inhibition, % at 10 µM;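 active means top-ranked compounds by inhibition in the single 10 µM screen, taking a fixed number of the strongest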;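 further: 0% = full reaction with DMSO carrier and 100% = background rate without enzyme reaction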
Abs 340nm: compound light absorbance at 340 nm, profiling panel, artefact control, biochemical, MLSMR library, data from PS, PMK, MK assays | AID 708, 2007 | fold change at 10 µM | compound absorbance at 340 nm, fold over control | 65,000 tested, under 10 active;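 active means at 10 µM dose, initial 340 nm absorbance at least 2 fold that of control wells; inactive means change under 2 fold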;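 further: initial absorbance extrapolated from kinetic A340 decline of NADH oxidation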
NADH enzymes: inhibitors of PK/LDH coupling enzymes, profiling panel, artefact control, biochemical, MLSMR library. actives 0.02% (n = 65,000). coupled PK/LDH NADH assays, four targets. AID 774, 2007. IC50, µM (top dose mostly 10 µM), inactives show top-dose inhibition;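 active means single-dose screening hits from any of four coupled enzyme assays that gave an IC50 when retested across doses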;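 further: the DPM-DC format reads NADH fluorescence rather than 340 nm absorbance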
Starred values were filed as active, the others as inactive; i = inactive; / = no result shown; + = active, no number.

SMILES	Spn MK inh	Fluor 339 460	Spn DPM-DC inh	Spn PMK inh	Abs 340nm	NADH enzymes
Brc1ccccc1Cn1c(-c2cncs2)nc2ccccc21	0	1.1	i	0	1.1	0%
CCC(=O)c1cc2c(C)cc(=O)oc2c(C)c1O	7	1.7	i	1	1	5%
CCOC(=O)N1CCN(S(=O)(=O)c2ccc(C(=O)Nc3nc4ccccc4s3)cc2)CC1	8	4.5*	/	13	1.1	11%
COc1c(F)c(F)c(C(=O)Nc2ccc3oc(-c4ccncc4)nc3c2)c(F)c1F	3	1.6	i	0	1.1	2%
COc1ccc(N(CC(=O)NCc2cccs2)S(=O)(=O)c2c(C)n[nH]c2C)cc1	30	1	i	10	1	13%
C=CCSc1nnc(NC(=O)c2cccc(S(=O)(=O)N3CCOCC3)c2)s1	6	1.1	i	9	1.2	8%
O=[n+]1c2c(n([O-])c3c1CCCC3)CCCCC2	8	1.1	i	4	1	6%
Cc1ccc2nc3c(cc(C(=O)NCc4ccccc4)c(=N)n3CCCn3ccnc3)c(=O)n2c1	0	3.8*	/	6	1.1	3%
COc1ccc(Cn2nnc3c(=O)[nH]c(C(=O)NCCc4ccc(F)cc4)nc32)cc1OC	6	1.1	i	14	1	7%
CCCCc1ccc(NC(=O)C2CCCO2)cc1 (stereo not drawn)	8	1.1	i	7	1	2%
COc1ccc2cc3cc(C(=O)NCCN4CCc5ccccc5C4)oc3nc2c1	3	5.1*	/	8	1.1	6%
Cc1cc(C)c(S(=O)(=O)N2CCN(C)CC2)c(C)c1	6	1	i	6	1	6%
COc1ccc(Oc2c(C)oc3c(CN(C)C)c(O)ccc3c2=O)cc1	2	3.9*	/	8	1.2	5%
CCOC(=O)C1=C(NC(=O)c2ccc(Br)o2)Nc2ccccc2N=C1	33	1.2	i	36*	1.1	29%
O=C(CN1CCN(Cc2ccc(Cl)cc2)C1=O)NCCN1CCCC1	9	1.1	i	9	1.1	6%
COc1ccc2cc3cc(C(=O)NCC4CCCO4)oc3nc2c1 (stereo not drawn)	0	3.5*	/	7	1	2%
CC(C)CCn1c(N)c(S(=O)(=O)c2cccs2)c2nc3ccccc3nc21	1	3*	/	13	1	3%
COc1cccc2[nH]c3c(N4CCCCC4)ncnc3c12	4	3.7*	/	9	1.1	7%
CCOC(=O)C1CCN(c2ncnc3c2[nH]c2cccc(OC)c23)CC1	9	3.7*	/	16	1.1	13%
O=C(CSc1c[nH]c2ccccc12)N1CCOCC1	0	1.1	i	19	0.98	6%
CCOc1ccc(C(=O)Nc2ccc(NC(=O)c3ccco3)c(Cl)c2)cc1Br	0	3*	i	11	1.1	4%
COc1ccc2cc(CN(Cc3cccnc3)S(=O)(=O)c3ccccc3)c(=O)[nH]c2c1	7	2*	i	11	1.1	11%
CC1(C)CC(=O)c2c(nc3ccccc3c2N)C1	0	2.8*	i	0	1.1	4%
CCOC(=O)c1ccccc1NC(=O)c1cccs1	7	1.1	i	4	1	4%
CN(C)c1nc(-c2ccccc2)c2cnn(Cc3ccccc3)c2n1	10	2.1*	/	8	1	9%
